In PubChem BioAssay (Tox21) one finds outcome and viability change, negative = cytotoxic data, which are given here for 40 compounds.

Records with an inconclusive call do not appear. A number with no mark means an inactive call. Active and inactive are the calls of the source. Calls come from the whole dose curve.

The nature of this assay: qHTS assay to identify small molecule agonists of the AP-1 signaling pathway - cell viability counter screen (AID 1159525). Note: nearly all actives have a fitted effect of over 55% in size. The settings on record: ME-180 (cervical carcinoma) AP-1-bla cells viability, ATP luminescence, 5 h; series mostly up to 76.8 µM. The text has this: National Center for Advancing Translational Sciences [NCATS]
NIH Chemical Genomics Center [NCGC]
U.S. Environmental Protection Agency [EPA]
National Institutes of Environmental Health Sciences [NIEHS]
National Toxicology Program [NTP]
U.S. Food and Drug Administration [FDA]
Activator protein-1 (AP-1), a transcription factor, plays an important role in tumor genesis by regulating genes involved in cell proliferation, differentiation, apoptosis, and angiogenesis. AP-1 activity is induced by a complex network of signaling pathways that involves extracellular signals, such as growth factors. The AP-1 protein complex formed from c-Fos and c-Jun binding to the AP-1 response element results in transcriptional activation of genes containing such elements within their promoter.
Low molecular weight molecules have been discovered and developed to modulate various components of these signaling pathways, for example, MAP kinase inhibitors. However, many points of pathway modulation remain untested due to the lack of chemical probes making this signaling locus of general interest.
Using a beta-lactamase reporter-gene under control of the AP-1 response element, a cell-based assay [CellSensor(TM) AP-1-bla ME-180 developed by Invitrogen Corp.] was used to measure EGF-induced signaling. The Tox21 10K library compounds were measured for their ability to positively modulate the action of EC50 EGF on reporter gene activity. Compounds were screened in a 15-pt titration series in 1536-well format. The cytotoxicity of the Tox21 compound library against this cell line was tested in parallel by measuring the intra cellular ATP content in the same wells.
Tox21 Assay Protocol Summary:
2500 cells/5uL in Opti-MEM medium containing 0.5% dialyzed FBS, 0.1 mM NEAA, 1 mM sodium pyruvate and 10 mM HEPES was dispensed into 1536-well black wall/clear bottom plates using a Multidrop dispenser and cells were cultured at 37 degrees Celsius overnight. Next day 23 nL of compounds dissolved in DMSO, positive controls or DMSO were delivered to each well using a pin tool. The plates were incubated at 37 degrees Celsius for 5 hours. 1 uL of LiveBLAzerTM B/G FRET substrate (Solution A+B+C+D) was added to each well using a Flying Reagent Dispenser. After incubated at room temperature for 2.5 hours the plates were measured on an EnVision plate reader at Excitation 405nm, Emission1=460nm and Emission 2=530nm. The %Activity was determined from the ratio of 460nm/530nm.
After the plates were read for Beta-Lactamase assay on Envision; 3 ul Cell Titer Glo (Promega) was added to measure the cytotoxicity and the plates were then incubated at RT in dark for 30 min. The luminescence was read on ViewLux (Perkin Elmer, Shelton, CT) using 6 sec exposure. ViewLux data was expressed as relative luminescence units.
For primary data analysis, raw plate reads for each titration point were first normalized relative to […] EGF control (100%) and DMSO only wells (basal, 0%).
For primary data analysis for viability assay, raw plate reads for each titration point were first normalized Tetra n-octyl ammonium bromide control (-100%) and DMSO (control, 100%).
On to `Cc1ccccc1C(=O)N1CC/C(=N\OS(=O)(=O)O)c2ccc(Cl)cc21`, for which the compound was classed as inactive.
Same read-out and setting: with `CCOc1ccc(NC(=O)OC(C)C)cc1OCC` the entry was “inactive”.
Take `O=C(O)Cc1cccc(-c2cc(CCCCCCc3ccc(O[C@H]4O[C@H](CO)[C@@H](O)[C@H](O)[C@@H]4O)c(-c4cccc(CC(=O)O)c4)c3)ccc2O[C@H]2O[C@H](CO)[C@@H](O)[C@H](O)[C@@H]2O)c1`: the viability change, negative = cytotoxic is 1.08% [at 0.29 µM].
As to `O=c1[nH]c(=O)c2ccccc2o1`, the result was inactive.
On the same count and under the same terms, with `Cc1cccc(Nc2ccncc2S(=O)(=O)NC(=O)NC(C)C)c1` the entry was “inactive”; with `CN[C@@H]1[C@@H](O)[C@@H](O[C@@H]2[C@H](O)[C@H](O[C@H]3OC(CN)=CC[C@H]3N)[C@@H](N)C[C@H]2N)OCC1(C)O` (stereo not given in full), “inactive”.
Still for that read-out and setting: to `C=C(C)C(=O)OC1CC(C)CC(C)(C)C1` (stereo not given) belongs “inactive”; to `CC(=O)OC[C@H]1O[C@@H](OC(C)=O)[C@H](OC(C)=O)[C@@H]1OC(C)=O`, “inactive”; to `CCCCC/C=C/CC(=O)OC`, “inactive”.
For the compound `NS(=O)(=O)c1ccccc1OC(F)(F)F`, the result was inactive.
With `O=c1[nH]c(=O)c2[nH]c(=O)[nH]c2[nH]1`, the viability change, negative = cytotoxic is 10.8% [at 6.97 µM].
Take `Nc1ccc(C(=O)OCC(O)CO)cc1` (stereo not given): the call was inactive.
Same read-out and setting: to `CCCCCCCC[Si](OCC)(OCC)OCC` belongs “inactive”.
Turning to `Nc1c(NC/C=C\COc2cc(CN3CCCCC3)ccn2)c(=O)c1=O`, the viability change, negative = cytotoxic is -1.48% [at 15.8 µM].
For the compound `CCNC(=O)/C=C/c1cccc(Br)c1`, the call was inactive.
In the case of `CC(C)COC(=O)COc1ccc(Cl)cc1Cl`, the call was inactive.
In the case of `O=S(=O)(O)c1cc(O)ccc1O`, the compound was classed as inactive.
Same read-out and setting: to `O=C1CC[C@H](C(=O)N2CCCCC2)N1` belongs “inactive”.
On the same count and under the same terms, to `Cc1ccccc1OCC1CO1` (stereo not given) belongs “inactive”.
In the case of `CCCCCCCCCCCCCC(=O)OC`, the call was inactive.
`CC(C)(c1ccc(Oc2ccc3c(c2)C(=O)OC3=O)cc1)c1ccc(Oc2ccc3c(c2)C(=O)OC3=O)cc1`: the compound was called inactive.
Still for that read-out and setting: with `O=C1c2ccccc2-c2ccccc21` the entry was “inactive”; with `CCC(C)(CCC(C)C)C(=O)[O-].CCC(C)(CCC(C)C)C(=O)[O-].[Zn+2]` (stereo not given), “inactive”.
Same read-out and setting: with `FC(F)(F)/C(=N\OCC1OCCO1)c1ccc(Cl)cc1` the entry was “inactive”.
For `CCOC(=O)OCC/C(SC(=O)OCC)=C(\C)N(C=O)Cc1cnc(C)nc1N`, the compound was called inactive.
Regarding `CCOC(=O)C(=O)c1csc(NC=O)n1`, the result was inactive.
Turning to `CC(C)COC(=O)CCCCC(=O)OCC(C)C`, the result was inactive.
`Nc1ccc(/C=C/c2ccc(N)cc2S(=O)(=O)O)c(S(=O)(=O)O)c1`: the viability change, negative = cytotoxic was 6.31% [at 0.29 µM].
`O=C(O)CCNC(=O)c1ccccc1`: the outcome was inactive.
Take `CCCCC(C)C(=O)O` (stereo not given): the result was inactive.
On the same count and under the same terms, to `C=C[C@@H](C)CCC=C(C)C` belongs “inactive”; to `CC(C)(CO)[C@@H](O)C(=O)NCCCO`, “inactive”; to `CCN(CC)C(=O)C1CN2CCc3cc(OC)c(OC)cc3C2CC1OC(C)=O` (stereo not given), “inactive”.
The same measure, in the same setting: to `CCCOCCOCCOCCO` belongs “inactive”.
With `CC(C)=CC(C)(C)C`, the compound was called inactive.
For `O=C(O)c1ccccc1C(=O)OCc1ccccc1`, the outcome was inactive.
On the same count and under the same terms, with `CC1CCC(C(C)(C)S)C(=O)C1` (stereo not given) the entry was “inactive”; with `FC(F)(F)c1ccc(Cl)cc1Cl`, “inactive”.
Turning to `CNC(=O)NC`, the call was inactive.
On the same count and under the same terms, to `N#CCCOCCOCCC#N` belongs “inactive”.
